Among the data in PubChem BioAssay (NCATS) are activity, negative = inhibition and Potency values, retold here.

Records with an inconclusive call do not appear. The source made the active and inactive calls. The call rests on the fitted dose curve; in most records, active means well fitted inhibition curve with a large enough effect; inconclusive means small, poorly fitted or top-dose-only effect; inactive means flat fitted curve, though single readings scatter.

Assay [1] in a line: qHTS profiling for inhibitors of Plasmodium falciparum proliferation (AID 504749). Further: nearly all actives have a fitted effect of over 60% in size.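 On activity, negative = inhibition: 0% = DMSO vehicle and full inhibition = artemisinin control.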 As to conditions: P. falciparum in erythrocytes, SYBR Green DNA, 72 h. The gist of the method:
(§1)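 P. falciparum-infected erythrocytes (0.3% parasitemia, 2.5% hematocrit final) were exposed to compounds for 72 h at 37 C in 5% CO2, then lysed with SYBR Green buffer overnight at room temperature; parasite DNA fluorescence was normalized to artemisinin and DMSO controls.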
A general note: qHTS replaces the single test concentration by a dilution series.

In a further assay the test system is 3D7. Described as above. As to conditions: P. falciparum in erythrocytes, SYBR Green DNA, 72 h; series mostly up to 28.7 µM. In a few lines:
as §1

Another assay relates to 7G8. The assay is described as above. As to conditions: P. falciparum in erythrocytes, SYBR Green DNA, 72 h; series mostly up to 28.7 µM. In a few lines: as §1
The next assay has as its system AA1029. The description is as above. To be noted: P. falciparum in erythrocytes, SYBR Green DNA, 72 h; series mostly up to 28.7 µM. The gist of the method:
as §1

A further assay concerns AS120. The assay is described as above. As to conditions: P. falciparum in erythrocytes, SYBR Green DNA, 72 h; series mostly up to 28.7 µM. In a few lines:
as §1

A further assay deals with ATS189. Described as above. As to conditions: P. falciparum in erythrocytes, SYBR Green DNA, 72 h; series mostly up to 28.7 µM. In a few lines: as §1
The test system of the next assay is ATS95. Described as above. To be noted: P. falciparum in erythrocytes, SYBR Green DNA, 72 h; series mostly up to 28.7 µM. The gist of the method: as §1
The next assay relates to C2A. Described as above. To be noted: P. falciparum in erythrocytes, SYBR Green DNA, 72 h; series mostly up to 28.7 µM. In a few lines:
as §1

The next assay deals with CP185. The assay is described as above. To be noted: P. falciparum in erythrocytes, SYBR Green DNA, 72 h; series mostly up to 28.7 µM. In a few lines: as §1
A further assay concerns CP191. The description is as above. To be noted: P. falciparum in erythrocytes, SYBR Green DNA, 72 h; series mostly up to 28.7 µM. The gist of the method:
as §1

The next assay concerns CP192. The assay is described as above. As to conditions: P. falciparum in erythrocytes, SYBR Green DNA, 72 h; series mostly up to 28.7 µM. In a few lines:
as §1

In the next assay the test system is CP194. The assay is described as above. To be noted: P. falciparum in erythrocytes, SYBR Green DNA, 72 h; series mostly up to 28.7 µM. The gist of the method:
as §1

The subject of another assay is CP201. Described as above. As to conditions: P. falciparum in erythrocytes, SYBR Green DNA, 72 h; series mostly up to 28.7 µM. In a few lines:
as §1

Another assay deals with CP203. The description is as above. As to conditions: P. falciparum in erythrocytes, SYBR Green DNA, 72 h; series mostly up to 28.7 µM. In a few lines: as §1
The next assay has as its system CP211. The description is as above. To be noted: P. falciparum in erythrocytes, SYBR Green DNA, 72 h; series mostly up to 28.7 µM. The gist of the method:
as §1

For another assay, the system named is CP215. The description is as above. To be noted: P. falciparum in erythrocytes, SYBR Green DNA, 72 h; series mostly up to 28.7 µM. The gist of the method:
as §1

For a further assay, the system named is CP217. The assay is described as above. As to conditions: P. falciparum in erythrocytes, SYBR Green DNA, 72 h; series mostly up to 28.7 µM. The gist of the method: as §1
The test system of another assay is CP237. The assay is described as above. To be noted: P. falciparum in erythrocytes, SYBR Green DNA, 72 h; series mostly up to 28.7 µM. The gist of the method:
as §1

The next assay deals with CP238. Described as above. As to conditions: P. falciparum in erythrocytes, SYBR Green DNA, 72 h; series mostly up to 28.7 µM. The gist of the method: as §1
Setting [2] is: at 28.7 µM (top of the series), parasite line A.
Where [3] appears, read: at 28.7 µM (top of the series), parasite line B.
Setting [4] is: at 12.8 µM (top of the series), parasite line A.
The mark [5] stands for this setting: at 12.8 µM (top of the series), parasite line B.
Potency means the concentration at half of the fitted maximal effect.

As to `COc1ccc(/C=N/NC(=O)c2ccncc2)cc1OC`, the activity, negative = inhibition in assay [1] (setting [2]) is 6.74% (inactive); in [1] (setting [3]) it was 9.47% (inactive). Further, the Potency entry in the assay with 3D7, in the assay on 7G8, with AA1029, in the assay with AS120, in the assay on ATS189 and in the assay with ATS95 was “inactive” throughout. For the same compound, the Potency entry in the assay on C2A, in the assay with CP185, in the assay on CP191, in the assay with CP192, in the assay on CP194 and with CP201 was “inactive” each time. Moreover, the Potency result with CP203, in the assay with CP211, with CP215, in the assay on CP217, in the assay on CP237 and in the assay on CP238 was “inactive” in each case.

Turning to `c1ccc(-c2nc[nH]c2-c2ccccc2)cc1`, the activity, negative = inhibition was 7.29% (inactive) in assay [1] (setting [2]) and -4.58% (inactive) in assay [1] (setting [3]). In addition, the Potency entry with 3D7, with 7G8, in the assay with AA1029, in the assay with AS120, with ATS189 and in the assay on ATS95 was “inactive” throughout. In addition, the Potency entry in the assay with C2A, in the assay on CP185, with CP191, with CP192, in the assay on CP194 and in the assay on CP201 was “inactive” in each case. The Potency entry in the assay with CP203, in the assay on CP211, with CP215, in the assay on CP217, with CP237 and in the assay on CP238 was “inactive” each time.

As for `CCCCCCCC/C=C\CCCCCCCCN`, the values for the activity, negative = inhibition in [1] (setting [2]) and in assay [1] (setting [3]) were 9.32% (inactive) and 3.75% (inactive), respectively. Also, the Potency result with 3D7, in the assay with 7G8, in the assay on AA1029, with AS120, in the assay on ATS189 and with ATS95 was “inactive” throughout. Also, the Potency result in the assay with C2A, with CP185, with CP191, in the assay on CP192, in the assay on CP194 and in the assay on CP201 was “inactive” each time. Also, the Potency entry with CP203, with CP211, with CP215, with CP217, in the assay with CP237 and in the assay with CP238 was “inactive” in each case.

As to `O=C(O)C(Cc1cc(I)c(O)c(I)c1)c1ccccc1` (stereo not given), the results for the activity, negative = inhibition in [1] (setting [2]) and in assay [1] (setting [3]) were -3.64% (inactive) and 7.72% (inactive), respectively. In addition, the Potency result with 3D7, in the assay on 7G8, in the assay on AA1029, in the assay on AS120, in the assay with ATS189 and in the assay on ATS95 was “inactive” in each case. In addition, the Potency entry in the assay with C2A, in the assay on CP185, with CP191, in the assay on CP192, in the assay with CP194 and in the assay with CP201 was “inactive” each time. The Potency result with CP203, in the assay on CP211, with CP215, in the assay with CP217, in the assay on CP237 and with CP238 was “inactive” throughout.

Take `CCOC(=O)[C@H](CCc1ccccc1)N[C@@H](C)C(=O)N1[C@H](C(=O)O)C[C@H]2CCCC[C@@H]21`: the activity, negative = inhibition was 8.44% (inactive) in assay [1] (setting [2]) and 4.83% (inactive) in [1] (setting [3]). Further, the Potency result in the assay on 3D7, in the assay with 7G8, with AA1029, in the assay with AS120, with ATS189 and in the assay with ATS95 was “inactive” each time. In addition, the Potency result with C2A, with CP185, with CP191, with CP192, in the assay on CP194 and in the assay with CP201 was “inactive” each time. Also, the Potency result in the assay with CP203, in the assay with CP211, with CP215, with CP217, in the assay on CP237 and in the assay on CP238 was “inactive” throughout.

Regarding `CCOC(=O)c1c(N)sc2c1CCN(Cc1ccccc1)C2`, the Potency in assay [1] (parasite line A) was 10 µM (active); in [1] (parasite line B), 5.01 µM (active); with 3D7 it was 11.2 µM (active); with 7G8 it was 6.31 µM (active); with AA1029, 5.01 µM (active); in the assay with AS120, 8.91 µM (active). For the same compound, the Potency in the assay with ATS189 was 7.94 µM (active); in the assay on ATS95, 8.91 µM (active); with C2A it was 11.2 µM (active); in the assay on CP185, 5.01 µM (active); in the assay with CP191, 5.01 µM (active); in the assay with CP192, 5.36 µM (active). Further, the Potency was 7.57 µM (active) in the assay with CP194; 6.75 µM (active) in the assay on CP201; 4.26 µM (active) in the assay on CP203; 6.75 µM (active) in the assay on CP211; 8.49 µM (active) in the assay on CP215; 5.62 µM (active) in the assay on CP217. Also, the Potency with CP237 is 7.94 µM (active); in the assay with CP238, 5.62 µM (active).

With `O=C(O)CCC(=O)Nc1ccc(S(=O)(=O)Nc2nccs2)cc1`, the activity, negative = inhibition in assay [1] (setting [4]) was 14.2% (inactive); in [1] (setting [5]), 11.7% (inactive). In addition, the Potency result in the assay on 3D7, with 7G8, with AA1029, in the assay with AS120, in the assay with ATS189 and in the assay on ATS95 was “inactive” each time. In addition, the Potency result in the assay with C2A, with CP185, in the assay on CP191, with CP192, in the assay with CP194 and in the assay on CP201 was “inactive” in each case. For the same compound, the Potency result in the assay on CP203, in the assay with CP211, with CP215, with CP217, in the assay with CP237 and with CP238 was “inactive” throughout.

As for `CCOc1ccccc1C(N)=O`, the activity, negative = inhibition is -8% (inactive) in [1] (setting [2]) and 15.4% (inactive) in assay [1] (setting [3]). Also, the Potency entry with 3D7, in the assay on 7G8, with AA1029, in the assay on AS120, with ATS189 and in the assay on ATS95 was “inactive” each time. For the same compound, the Potency entry with C2A, with CP185, in the assay on CP191, in the assay with CP192, with CP194 and in the assay on CP201 was “inactive” each time. In addition, the Potency entry in the assay on CP203, in the assay with CP211, in the assay with CP215, in the assay with CP217, in the assay on CP237 and in the assay with CP238 was “inactive” throughout.

On to `Nc1ccc(C(=O)NCC(=O)O)cc1`, for which the results for the activity, negative = inhibition in assay [1] (setting [4]) and in [1] (setting [5]) were 7.06% (inactive) and 8.58% (inactive), respectively. Besides, the Potency entry with 3D7, in the assay on 7G8, in the assay on AA1029, in the assay on AS120, with ATS189 and in the assay on ATS95 was “inactive” throughout. Also, the Potency result in the assay on C2A, with CP185, in the assay with CP191, in the assay with CP192, in the assay on CP194 and in the assay on CP201 was “inactive” in each case. Further, the Potency result with CP203, with CP211, in the assay with CP215, in the assay with CP217, with CP237 and with CP238 was “inactive” throughout.

In the case of `CCOc1cc(OCC)c(C(=O)CCC(=O)O)cc1OCC`, the figures for the activity, negative = inhibition in [1] (setting [2]) and in assay [1] (setting [3]) were 5.68% (inactive) and 1.04% (inactive), respectively. Besides, the Potency result in the assay on 3D7, with 7G8, in the assay on AA1029, with AS120, in the assay on ATS189 and with ATS95 was “inactive” throughout. Besides, the Potency result in the assay on C2A, with CP185, with CP191, in the assay with CP192, with CP194 and in the assay with CP201 was “inactive” each time. For the same compound, the Potency entry in the assay on CP203, with CP211, with CP215, with CP217, in the assay with CP237 and in the assay on CP238 was “inactive” throughout.

In the case of `CC(C)Nc1cccnc1N1CCN(C(=O)c2cc3cc(NS(C)(=O)=O)ccc3[nH]2)CC1`, the activity, negative = inhibition in assay [1] (setting [2]) was -10.7% (inactive); in assay [1] (setting [3]) it was 24% (inactive). Besides, the Potency result with 3D7, in the assay on AA1029, with AS120, with ATS189, in the assay with ATS95 and with C2A was “inactive” each time. In addition, the Potency entry in the assay on CP185, in the assay with CP191, in the assay on CP192, with CP194, in the assay with CP201 and in the assay on CP203 was “inactive” each time. For the same compound, the Potency entry in the assay with CP211, in the assay on CP215, with CP217, in the assay with CP237 and in the assay on CP238 was “inactive” in each case. For the same compound, the Potency with 7G8 was 12.6 µM (active).
